# Assay results published in PubChem BioAssay.
# Assay: small-molecule microarray binders of probe aCHRDL2, primary screen, biochemical, biotinylated probe, 635/667 nm fluorescence (AID 1100)
# Settings: higher = more signal
row,SMILES,composite z-score
1,CCOC(=O)C1=CCC(c2ccc(C)cc2)N(S(=O)(=O)c2ccc(C)cc2)C1 (stereo not given),0.845
2,CN(C)CCCNC(=O)[C@@]1(c2ccc([N+](=O)[O-])cc2)CC(=O)N(C2CCCCC2)[C@@H]1c1ccc(CO)cc1,0.759
3,CC(=O)N1Cc2ccccc2C[C@@]2(COC(c3ccc(OCCCO)cc3)=N2)C1=O,1.31
4,COCCOC(=O)N1C(=O)[C@@]2(c3cc(C#CC4=CCCCC4)ccc31)[C@H](C(=O)Nc1nc3ccccc3s1)[C@H]1C(=O)O[C@H](c3ccccc3)[C@H](c3ccccc3)N1[C@@H]2c1ccc(OCCO)cc1,0.235
5,C=CC[C@]1(C(=O)N2CCCCC2)N=C(c2ccc(OCCCO)cc2)O[C@H]1c1ccccc1,1.11
6,O=C1NCC(=O)N2[C@@H]1C[C@@H](C(=O)O)[C@H]2c1cccc(OCCO)c1,1.73
7,O=C1O[C@H](c2ccccc2)[C@H](c2ccccc2)N2[C@H]1[C@@H](C(=O)O)[C@]1(C(=O)Nc3ccc(C#CCCO)cc31)[C@H]2c1ccc(O)cc1,1.14
8,C=CCOC(=O)[C@H]1[C@@H]2C(=O)O[C@@H](c3ccccc3)[C@@H](c3ccccc3)N2[C@@H](c2ccc(OCCOC(=O)[C@@H]3C[C@@H]4C(=O)N[C@@H](CCCCN(C)C)C(=O)N4[C@@H]3c3ccc(O)cc3)cc2)[C@]12C(=O)Nc1ccc(I)cc12,-0.0178
9,CC(C)(C)OC(=O)CC[C@]12N=C(c3ccc(OCCCO)cc3)O[C@H]1c1ccccc1N(CCS(=O)(=O)c1ccccc1)C2=O,0.52
10,CN(C)C(=O)[C@@]1(Cc2ccccc2CN=[N+]=[N-])N=C(c2ccc(OCCCO)cc2)O[C@H]1c1ccccc1,1.01
11,COc1cc2c(cc1OC)CN(C(=O)[C@H]1[C@@H]3C(=O)O[C@@H](c4ccccc4)[C@@H](c4ccccc4)N3[C@@H](c3ccc(O)cc3)[C@]13C(=O)Nc1ccc(C#CC4=CCCCC4)cc13)CC2,0.785
12,CN1C(=O)C2C=CC(C(O)c3cc(C(F)(F)F)cc(C(F)(F)F)c3)N(N3CCCCC3)C2C1=O (stereo not given),1.01
13,COCC(=C=CC[C@H](O)c1ccccc1OCCO)C[C@H](O)c1cc(Cl)cc(Cl)c1O,-0.0448
14,CCCN1C(=O)[C@]2(CCS(=O)(=O)c3ccccc3)N=C(c3ccc(OCCCO)cc3)O[C@@H]2c2ccccc21,0.766
15,COc1cc2c(cc1OC)CN(C(=O)[C@H]1[C@@H]3C(=O)O[C@@H](c4ccccc4)[C@@H](c4ccccc4)N3[C@@H](c3ccc(O)cc3)[C@]13C(=O)Nc1ccc(C#CCNC(N)=O)cc13)CC2,0.0306
16,CN(C)CCCNC(=O)[C@@]1(C)c2ccccc2C(=O)N(Cc2cc(F)cc(C(F)(F)F)c2)[C@H]1c1ccc(CO)cc1,0.682
17,O=C1C2C=CC(C(O)C3CCCCC3)N(Nc3ccc([N+](=O)[O-])cc3)C2C(=O)N1c1ccccc1 (stereo not given),0.783
18,O=C1OCCC/C=C\[C@H]2OC34C=CCN(c5ccc6ccccc6c5)C(=O)[C@H]3N(CCCCCCO)C(=O)[C@@H]4C12 (stereo not given in full),0.711

row,SMILES,composite z-score
1,COCCOC(=O)N1C(=O)[C@@]2(c3cc(C#CCNC(N)=O)ccc31)[C@H](C(=O)NC[C@H](O)c1ccccc1)[C@H]1C(=O)O[C@H](c3ccccc3)[C@H](c3ccccc3)N1[C@@H]2c1ccccc1OCCO,0.218
2,CC(C)(C)OC(=O)CC[C@@]12N=C(c3ccc(OCCCO)cc3)O[C@@H]1c1ccccc1N(CCS(=O)(=O)c1ccccc1)C2=O,1.03
3,COC(=O)[C@@]1(Cc2ccc(F)cc2)[C@H]2c3cc(C(=O)N4CCCC4)n(Cc4cc(C)n(C)n4)c3C[C@H]2CN1C(=O)c1ccccc1,1.4
4,COC(=O)c1c(CC[C@@H](CO)NC(=O)N2CCC[C@H]2Cn2cc(-c3ccccn3)nn2)oc(C(C)=O)c1C(=O)OC,-0.337
5,CCOC(=O)[C@H]1CC=C2CC1C(=O)N1CCC[C@@H]1[C@@H]2O[Si](C)(C)C(C)(C)C (stereo not given in full),-1.04
6,C=CCC(OC(C)=O)[C@@H]1[C@@H](N(Cc2ccc(-c3ccccc3)cc2)C(=O)Cc2ccc(F)cc2)c2cc(OCCCO)ccc2N1C(=O)c1ccc(-c2ccccc2)cc1 (stereo not given in full),0.216
7,CCOC(=O)C[C@H]1[C@H](OC(=O)Cc2ccc3c(c2)OCO3)[C@@H](NC(=O)c2ccc(-c3ccccc3)cc2)c2cc(OCCCO)ccc2N1C(=O)c1ccc2ccccc2n1,-0.486
8,COCCCNC(=O)[C@@]1(Cc2ccccc2)N=C(c2ccc(OCCCO)cc2)O[C@H]1c1ccccc1,1.28
9,NC(=O)[C@@H]1[C@H]2C(=O)O[C@H](c3ccccc3)[C@H](c3ccccc3)N2[C@H](c2ccc(O)cc2)[C@@]12C(=O)Nc1ccc(C#CC3(O)CCCCCC3)cc12,0.523
10,COc1cc2c(cc1O)C(C1CC1)N(Cc1cc3c(cc1Br)OCO3)CC2 (stereo not given),0.655
11,CCCCCC1=C2CNC(CCC)(C(=O)OC)C=C2C(C)C1=O (stereo not given),0.952
12,COc1ccc(C(O)C2C=CC3C(=O)NC(=O)C3N2Nc2ccccn2)c2ccccc12 (stereo not given),0.108
13,COC(=O)C(CC#Cc1ccc2c(c1)[C@]1(C(=O)N2)[C@H](C(=O)O)[C@H]2C(=O)O[C@H](c3ccccc3)[C@H](c3ccccc3)N2[C@@H]1c1ccc(O)cc1)C(=O)OC,0.634
14,CC1(C)[C@@H]2CC(C(O)C3C=CC4C(=O)N(c5ccccc5)C(=O)C4N3Nc3ccccc3)=C[C@H]1C2 (stereo not given in full),0.663
15,COc1ccc([Si](C)(C)[C@H]2[C@H](CCn3cc([C@H](O)c4ccccc4)nn3)O[C@@]3(C(=O)N(Cc4cccc(N5CCOC5=O)c4)c4ccccc43)[C@@H]2C)cc1,-0.313
16,COc1cc2c(cc1O)C=[N+](Cc1cccc(OC(F)(F)F)c1)CC2,0.39
17,COC(=O)[C@@]1(Cc2ccc(OC)cc2)[C@H]2c3cc(C(=O)N(C)C)n(CCN4CNCC4=O)c3C[C@H]2CN1C(=O)c1ccccc1,0.7
